Results taken from the supplement of paper PMC6555819.

system: VDR:RXRa (NR concentration 270 nM, RXRa partner concentration 90 nM); assay: PBM binding z-score (relative to random genomic background probes); higher = stronger binding; sequences stand for … in GC…GCGATTGACAGCGTAGAATGAAGG
Description: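 Protein-binding microarray (Agilent 4x180K custom design, double-stranded 60-nt probes: 5' GC cap, 34-nt variable region, 24-nt constant primer region; full probe sequence given). Purified or IVT nuclear receptor:RXRα heterodimers (3:1 NR:RXRα, mostly 270:90 nM) or homodimers were incubated for 1 h in PBS with 2% milk and no ligand, then detected with Alexa488 antibodies. Fluorescence from o1-orientation probes (~5 replicates averaged) was converted to z-scores against 500 random hg19 background probes. Variable regions are seed direct-repeat (DR0–DR5) sites, all their single-nucleotide variants and half-site ablations.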

Sequence	PBM binding z-score
CCGAGTAGGTTACGAGGGGGCATCCAGTGCGAAT	4.75
ATATCTAGGTTAGGGTCATTCAGAAAGTAGGGAA	4.41
CTCGAAAGGTCGAGCTCAGGTGAGTATACCAAAC	2.71
CTATGTAGGTTAAGGGCGTCATTCAGTTTGAAAG	0.981
CGTCCAAGGTCAGCAGGTGAGTGAAAGCGACGTG	2.67
TAGCCTAGGTCACGGGCCAGTATACCACGCGAAC	2.94
TCATATAGGTCAAAGGTGAAAGTCGGTGTGGTAA	4.65
CAGAGTAGGTTACGAGGGGGCATTCAGTGCGAAT	5.33
AGTCAAAGTTCAGGACGAGATAACGTAAAGCACG	2.19
ATCTAAAGGTCGAAGGTGAGTATACCCACCCGAA	2.95
ATCTCTAGGTTAAAGTTCAGTGAATCCCGAGGAT	2.76
CCTAGTGGGCCAAAGGTCATTGATTCCAATGCTC	4.68
CGTCCAAGGTCAAGGTCACTGAAAGAGACTCGAA	5.49
TATTGTAGATCAAAGGTTAAGAAAGCCGAAGCCT	1.54
ATATGTAGGATAGGGTCATTCAGAAAGTAGGGAA	3.79
AGAATGAGGTTAAGATTAGGGAAACAGAATACAT	1.36
AATACAGGATCACTAGGCCAGAGTAGGTACGAAT	-0.235
CCGAGTAGGTTACGAGGGGGCATACAGTGCGAAT	4.67
CCTACTGGGCGAAGGTCATTGATCAGTCAAAGCA	2.18
AGTCAAAGTTCACGACGAGGTAACGTAAAGCACG	5.05

Sequence	PBM binding z-score
CCTGCTAGGTCAATGGTCAGCTCAAGCAGCTCGC	0.923
CCCACTGGGGCAAAGGTTACCATACTCAGTACGA	1.61
CAAACTAGGTCACAGAGGTCGAAGTCCGTGCGTA	6.75
CGAACTAGGTCAAAGCACAGTGAAAGGCGACGTA	1.2
ATATGTAGGTTAAGGTCATTCAGAAAGTAGGGAA	4.69
CTATGGAGGTTAAGGGGGTCATTCAGTTTGAAAG	8.03
CGAACTAGGTCACCAGCACAGTGAAGAGGTTGGA	1.89
TTACCAAGGTGAACTGAGGTCGTTGATCCAACTC	5.77
CTCGAAAGGTCGTGGTCAGGTGAGTATACCAAAC	3.61
CCTACAGGGCCAAAGGTCATTGATTCCAATGCTC	5.03
CATCCAAGGTCAAAGGTCAGTGAAGAGATGACGG	6.71
TCGAGTAGGTTACGAGGGCATTCAGGGATGAAGA	2.32
CAATGTAGGTTAAGGGGGTCATTCAGTTTGAAAG	7.74
TTACCAAGGTTAAAGGTCGTTGATGCACGCCTTG	4.55
CTATGTAGGTTAAGGGGTTCATTCAGTTTGAAAG	7.62
AAATGTAGGTTAAGGGTCATTCAGGTTGGTTCGC	5.82
ACTAGTTGGTCAGCTGAGGTCACACACAATTCGG	4.67
CGAACTAGGTCACCAGGACAGTTAAGAGGTTGGA	2.11
CGAACTAGATCACCAGGACAGTGAAGAGGTTGGA	-0.366
GCTTACGGGTCAAAGGTTATAACATGAATAGAAT	5.68
